MPTP block: permeability transition pore inhibition | isolated mouse mitochondria, Ca2+ swelling absorbance, 30 min | 360,000 tested, 1.4% active | inhibition, % at 10 µM;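 active = inhibition of 50% or more, scaled per plate between neutral and stimulator controls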
Mdm2 MdmX PPI: inhibitors of human Mdm2/MdmX interaction | SaOS-2 split-luciferase Mdm2/MdmX complementation, luminescence | 330,000 tested, 3% active | inhibition, % at 8 µM;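 active = inhibition of at least 50% at 8 µM in the primary screen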
Target sequence (O15151 whole entry, looked up): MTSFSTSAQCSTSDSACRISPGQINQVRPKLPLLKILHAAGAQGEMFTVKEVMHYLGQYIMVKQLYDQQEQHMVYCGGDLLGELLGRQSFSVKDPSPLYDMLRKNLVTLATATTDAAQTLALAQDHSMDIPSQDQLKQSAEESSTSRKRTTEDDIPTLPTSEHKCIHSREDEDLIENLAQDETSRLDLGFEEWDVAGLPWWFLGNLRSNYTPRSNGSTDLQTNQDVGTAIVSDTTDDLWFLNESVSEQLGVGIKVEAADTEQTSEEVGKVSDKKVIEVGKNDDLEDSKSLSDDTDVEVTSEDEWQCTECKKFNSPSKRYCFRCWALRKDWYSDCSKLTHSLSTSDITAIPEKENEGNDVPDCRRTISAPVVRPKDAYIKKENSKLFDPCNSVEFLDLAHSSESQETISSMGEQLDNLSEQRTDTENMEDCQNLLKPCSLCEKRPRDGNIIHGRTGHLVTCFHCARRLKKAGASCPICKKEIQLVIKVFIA
Target sequence (Q00987 whole entry, looked up): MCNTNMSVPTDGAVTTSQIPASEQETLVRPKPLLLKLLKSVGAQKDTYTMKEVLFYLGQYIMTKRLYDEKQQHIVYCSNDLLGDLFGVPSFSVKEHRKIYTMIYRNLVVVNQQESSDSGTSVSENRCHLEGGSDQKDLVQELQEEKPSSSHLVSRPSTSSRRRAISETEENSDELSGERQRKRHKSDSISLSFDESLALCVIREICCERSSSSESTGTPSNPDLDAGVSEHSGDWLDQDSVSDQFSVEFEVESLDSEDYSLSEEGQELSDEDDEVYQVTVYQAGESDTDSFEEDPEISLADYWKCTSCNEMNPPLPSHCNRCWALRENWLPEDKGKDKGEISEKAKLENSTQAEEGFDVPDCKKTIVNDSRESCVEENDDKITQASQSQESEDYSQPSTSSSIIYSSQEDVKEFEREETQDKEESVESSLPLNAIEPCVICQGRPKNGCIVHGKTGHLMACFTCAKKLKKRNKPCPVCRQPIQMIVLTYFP
Calb FLC: affects C. albicans growth with fluconazole; 300,000 tested, 0.57% active; AID 1979; C. albicans CaCi-2 (fluconazole-resistant clinical isolate) + fluconazole, Alamar Blue growth, 48 h; growth inhibition, % (concentration not given with the values);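 active = growth inhibition above about 58% in most replicates, limit read from the data, passing the limit was not always enough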;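 note: all wells also contain fluconazole at 8 µg/ml as a sub-toxic cotreatment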
Beta apoptosis: blocks beta cell apoptosis. INS-1E cytokine-induced death, ATP luminescence, 48 h; percent of positive-control rescue, neutral wells zero. protection from apoptosis, % (no concentration beside the values). 300,000 tested, 0.8% active. AID 435005;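 active = Every replicate reaches about 75%, or at least half do and their mean reaches it too, limit read from the data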;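 note: higher means more ATP so stronger rescue from cytokine killing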
CSC inhib: blocks cancer stem cells; cancer stem cell-like cells viability, luminescence; inhibition, % at 7.5 µM; 300,000 tested, 1.1% active; in the data active = inhibition above about 75%; tested in HMLE shEcad cells
Hits are given with their value; – = inactive; · = no result given. The list is not random: actives were taken first. Their share in the collection is about 4.8%.

SMILES	MPTP block	Mdm2 MdmX PPI	Calb FLC	Beta apoptosis	CSC inhib
CN1CCN2c3ccccc3Cc3ccccc3C2C1 (stereo unspecified)	–	–	·	–	–
COc1ccccc1OCC(=O)N/N=C/c1cccc2cccnc12	–	–	–	–	–
C(C#CCCCCCCCCC[n+]1ccccc1)#CCCCCCCCCC[n+]1ccccc1	–	·	110	104	75
CNCC(O)COc1cccc(OC)c1 (stereo unspecified)	–	–	–	–	–
Oc1c(Br)cc(Br)cc1CNc1cccc2cccnc12	–	–	81.0	–	–
Cc1ccc(C2(C)NC(=O)N(CC(=O)NNC(=O)c3ccccc3)C2=O)cc1 (stereo unspecified)	–	–	·	–	–
COC(=O)[C@@]12C[C@@H](CC(=O)NCCC(C)C)C(=O)N(Cc3ccccc3)C1=CCC(C)(C)C2	–	·	·	·	·
Cc1[nH]c(=O)[nH]c(=O)c1/C=N/NC(=O)[C@H](C)N	–	–	–	–	–
O=C1c2ccccc2C(c2nc3ccccc3[nH]2)N1c1ccccn1 (stereo unspecified)	–	·	·	·	·
Cc1ccc([N+](=O)[O-])cc1-c1[nH]c(-c2ccc(O)c(O)c2)nc1-c1ccccc1	–	–	111.8	·	–
Cc1ccc(SCc2cc(=O)[nH]c(Nc3nc(C)c4ccc(C)cc4n3)n2)cc1	–	–	–	·	·
CC(C)c1ccc(S(=O)(=O)/N=C2/C=C(Sc3ncn[nH]3)C(=O)c3ccccc32)cc1	–	·	·	132.4	104.7
COCCN(C(=O)COC(=O)C12CC3CC(CC(Cl)(C3)C1)C2)c1c(N)n(Cc2ccccc2)c(=O)[nH]c1=O	–	–	–	–	–
COc1ccc(OC)c(C2=Nn3c(nnc3-c3cc(OC)c(OC)c(OC)c3)SC2)c1	–	–	–	–	–
C#CCOCCOCCOCCNc1nc(N2CCN(C(=O)CCCCCCCCCCNC(=O)[C@H]([C@@H](C)CC)n3cc(CCCCN=C(N)N)nn3)CC2)nc(N2CCN(C(=O)CCCCCCCCCCNC(=O)[C@H]([C@@H](C)CC)n3cc(CCCCN=C(N)N)nn3)CC2)n1	·	–	·	99.2	–
CN(Cc1ccccc1)C(=O)c1cnc(Cc2c[nH]c3ccccc23)c(I)c1	–	·	·	·	·
CN1CN=C(NS(=O)(=O)c2ccc([N+](=O)[O-])cc2)NC1	–	–	–	–	–
COc1ccc(C2CC(c3ccccc3Cl)=NN2c2ccc(S(N)(=O)=O)cc2)cc1 (stereo unspecified)	–	–	·	·	·
Cc1ccc(Cl)cc1N1CCN(CC(=O)NC2CCCc3ccccc32)CC1 (stereo unspecified)	–	–	–	–	78.5
O=C(NCCc1ccc(Cl)cc1)Nc1ccc(F)cc1	–	–	–	–	–
CCCCCCn1c(=O)[nH]c2nc3cc(N)ccc3nc2c1=O	·	·	–	–	81.8
Cc1nc(Nc2ccc(Cl)cc2Cl)sc1C(=O)Nc1ccccc1	–	–	–	–	83
O=C(O)CN1C(=O)/C(=C\c2cc(Br)ccc2OCc2ccc(Cl)cc2Cl)SC1=S	–	–	–	–	108.5
COc1cc(/C=N/NC(=O)c2cccnc2)ccc1OC(=O)c1cc(OC)c(OC)c(OC)c1	–	–	–	109	·
COC(=O)c1ccc(CNc2ccc(C(C)=O)cc2)cc1	–	·	·	·	·
SMILES	MPTP block	Mdm2 MdmX PPI	Calb FLC	Beta apoptosis	CSC inhib
COCCNC(=O)C1(C)CCCN(C(=O)c2ccc(-c3ccccc3)cc2)C1 (stereo unspecified)	–	·	·	·	·
COc1cccc(-c2ccc(C#N)c(OC(=O)c3ccc(Cl)cc3)n2)c1	–	–	–	–	–
O=C1C=C(Nc2ccccc2)C(=O)c2ccccc21	–	–	–	83.5	–
CNC(=O)COC(=O)c1c2c(nc3ccccc13)CCC2	–	–	110	–	–
Cn1nc(-c2ccc(Cl)cc2)c2cc(C(=O)NCCCN3CCCC3)sc21	–	–	–	–	81.7
Brc1ccc(CN2CCN(Cc3c[nH]c4ccccc34)CC2)cc1	–	–	–	88	–
O=C1CCC/C(=N/Nc2ccc(Cl)cc2)C1	–	–	105.7	–	–
Cc1cc(O)c(/C=N/Nc2ccc(Cl)cc2)c(=O)o1	–	–	87	–	–
CCOc1cccc(C(=O)Nc2ccc(NC(=O)c3cc4ccccc4o3)c(OC)c2)c1	–	–	–	–	–
COc1ccc(C(C)(C)C)cc1NC(=O)Nc1ccc2c(c1)OCO2	–	–	–	–	83
O=C(NC(=S)Nc1nc(-c2ccccc2)cs1)c1cccnc1	–	–	–	–	–
COc1cc(C(=O)OC2CC3CCC2(C)C3(C)C)ccc1OC(C)=O (stereo unspecified)	–	–	–	·	81.3
Cc1ccc(Cc2cnc(NC(=O)CN3CCOCC3)s2)cc1Cl	–	–	–	–	–
COc1ccc(-n2c(-c3ccc(Cl)cc3)c[n+]3c2CCc2ccccc2-3)cc1	–	–	107.7	110.3	–
CC(C)(C)Sc1ccc2nc3c(n2c1)CCCC3	–	–	–	100.7	–
O=C(NCc1ccccc1)C1=C[C@H](c2csc3ccccc23)C[C@H](OCCCCO)O1	–	–	–	75	–
CC(=O)c1c(C)oc2c1C(=O)c1ccccc1C2=O	–	·	–	96.5	82.6
O=C(O)c1cc2ccc3cccc4ccc(c1)c2c34	–	–	–	–	–
Cc1ccccc1-n1c(=O)c(C#N)cc2c(=O)n3ccccc3nc21	–	–	54.5	·	–
Cc1ccccc1N=C(NOCc1ccc(Cl)cc1Cl)c1nonc1N	–	–	–	–	98
OCCN1CCN(CCCc2c3c(cc4c2CCC4)CCC3)CC1	–	–	–	–	94.8
O=C(NCCN1CCC(n2c(=O)[nH]c3ccccc32)CC1)c1cccc(Cl)c1	–	·	·	·	·
O=c1ccc(N=Nc2ccccc2)ccc1O	–	·	101	–	–
COc1ccc(/C=N/NC(=O)c2cc(C34CC5CC(CC(C5)C3)C4)[nH]n2)cc1O	–	–	–	–	97
Cc1ccc(NC(=O)c2cc(C)n(-c3cccc(C)c3)c2C)cc1	–	–	–	–	–
SMILES	MPTP block	Mdm2 MdmX PPI	Calb FLC	Beta apoptosis	CSC inhib
Cc1cc([N+](=O)[O-])nn1CC(=O)N/N=C/c1ccc(O)cc1O	–	–	–	–	80
C#CCOCCOCCOCCNc1nc(N2CCN(C(=O)Cn3cc(CCCN=C(N)N)nn3)CC2)nc(N2CCN(C(=O)[C@H]([C@@H](C)CC)n3cc(CCCCN)nn3)CC2)n1	–	–	·	–	–
c1ccc(-c2ccc3c(c2)c2c4n3CCN=C4CCC2)cc1	–	–	98.9	–	·
COc1ccc(Cc2nnc(SCC(=O)NC3(C#N)CCCCC3)n2N)cc1	–	–	–	–	–
COc1ccc(C2CC(O)(c3ccccc3)Oc3cc(OC)cc(OC)c32)cc1 (stereo unspecified)	–	–	–	·	·
CC(C)(C)n1nnnc1C(c1cc2ccccc2o1)N1CCCCC1 (stereo unspecified)	–	·	·	·	·
N/N=C/C(=N\Nc1ccc(Cl)cc1)C(=O)c1ccncc1	–	–	–	–	75.7
COc1cccc(/C=N/NC(=S)Nc2cccnc2)c1	–	–	–	–	–
CC(=O)c1cc(C#N)c(N2CCCC2)nc1C	–	–	93	–	·
CCCN1CCCc2cc(CN)ccc21	–	–	–	98.1	–
CCn1c(O)c(N=NC(=O)c2cccs2)c2ccccc21	–	–	54	–	–

Compound activity: PubChem BioAssay, several laboratories
